Assay outcomes from PubChem BioAssay.
In the library only some 4.7% were active in any assay of this set; here they are far more common.
D1 potentiator – enhances dopamine response at the human D1 receptor. potentiation, % at 10 µM. HEK293 TREx D1 cells, calcium flux, dopamine EC20 potentiation. AID 504651. 0.036% of 360,000 active; in the data active means potentiation above about 30%; further: 0% is about no effect
Target sequence (P21728 whole entry, looked up): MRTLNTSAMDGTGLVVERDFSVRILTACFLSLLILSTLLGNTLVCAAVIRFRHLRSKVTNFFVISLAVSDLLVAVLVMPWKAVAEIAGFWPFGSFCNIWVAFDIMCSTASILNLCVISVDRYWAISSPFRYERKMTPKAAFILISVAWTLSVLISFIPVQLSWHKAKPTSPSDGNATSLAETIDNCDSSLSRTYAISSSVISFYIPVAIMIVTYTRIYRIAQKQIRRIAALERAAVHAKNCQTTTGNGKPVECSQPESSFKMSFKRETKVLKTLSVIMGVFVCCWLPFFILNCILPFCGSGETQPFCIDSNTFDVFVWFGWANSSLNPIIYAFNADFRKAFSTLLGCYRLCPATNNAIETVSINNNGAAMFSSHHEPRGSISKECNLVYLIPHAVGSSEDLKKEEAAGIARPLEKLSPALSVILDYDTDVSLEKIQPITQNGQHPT
D1 ag – activates the human D1 dopamine receptor; AID 504660; 1% of 360,000 active; HEK293 T-REx D1 cells, calcium flux, agonist mode; P21728; activation, % at 2 µM; further: 0% is about no effect
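Tetracycline-induced HEK293 TREx D1 cells, force-coupled to calcium signalling, were dye-loaded with a no-wash calcium kit. Compound was pin-added after a 10 s baseline. Fluorescence was read kinetically at 1 cycle/s for 180 s, with calcium rises flagged as agonism.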
TRHR PAM – allosteric enhancers of human TRH receptor. 0.66% of 360,000 active. P34981. enhancement, % at 2 µM. TRHR cells, fluo-8 calcium fluorescence, EC20 TRH enhancement; in the data active means enhancement above about 30%; further: 0% is about no effect
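Enhancer read-out: after compound pinning and an initial kinetic agonist-mode read, an EC20 of TRH (10 nM final) was injected and fluo-8 calcium signal (Ex 480/Em 530) followed at 1 s/cycle for 100 cycles in TRHR-expressing cells.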
TRHR ag – activates the human TRH receptor; P34981; TRHR cells, calcium flux fluo-8, FDSS agonist mode; activation, % at 2 µM; 0.18% of 360,000 active; further: 0% is about no effect
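TRHR-expressing cells, plated overnight in medium with 10% serum, were loaded with fluo-8 calcium dye at room temperature. After a 10 s baseline, library compound was pin-added and calcium release was recorded kinetically (ex 480/em 530) as agonist response.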
D1 antag – antagonists of human D1 dopamine receptor. HEK293 TREx D1 cells, calcium flux, dopamine EC80; stronger effect = lower value. activity change, negative = inhibition, % at 10 µM. 3.2% of 360,000 active. AID 504652; in the data active means activity change below about -30%; further: on the % scale 0 is the no-effect control and ±100 the full control effect
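Cells carrying a force-coupled, tetracycline-inducible human D1 receptor report calcium flux. Each well gets a 10 s baseline, compound with 180 s monitoring, then an EC80 dopamine stimulus with a second 180 s kinetic read.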
* marks the source's active call; other numbers are inactive results; . = no result given. Unless noted, no stated cut-off is given here; in the data, active means activation above about 30%; inactive means the rest.

SMILES | D1 potentiator | D1 ag | TRHR PAM | TRHR ag | D1 antag
COCCCn1c(=O)c2sccc2n2c(CCCC(=O)NCc3ccc(OC)cc3)nnc12 | -1.7 | 3.6 | 0.9 | 0.3 | -31.4*
Cc1ccc(Cl)cc1N1CCN(C(=O)Cn2c(-c3cccs3)cc3cc(F)ccc32)CC1 | 2.2 | 2.2 | 7.8 | 0.6 | 13.6
CCC(C)[C@@H](C(=O)N1CCNCC1)n1cc(CCCN=C(N)N)nn1 (stereo not given in full) | 8.8 | 0.9 | -6.8 | 0.3 | -9.0
COCCCNC(=O)C1CCN(C(=O)c2cc3sccc3n2Cc2ccc(Cl)cc2)CC1 | -4.7 | 10.7 | 14.8 | 0.3 | -38.5*
Cc1ccc(Cc2c(C)nc3nc(SCC(=O)NC4CCC(C)CC4)nn3c2C)cc1 (stereo not given) | -1.3 | -1.4 | -3.6 | -0.9 | -2.6
CCOc1ccc(/C=C/c2nc(C#N)c(N(C)C)o2)cc1 | -0.3 | 2.1 | -9.3 | -2.1 | 1.3
CN1CCN(c2ccc(NC(=O)Cc3ccccc3)cc2)CC1 | -21.9 | 5.4 | -1.2 | 0.7 | -39.5*
Cc1cc(C)cc(NS(=O)(=O)c2ccc(N3CCCCS3(=O)=O)cc2)c1 | 0.1 | 7.9 | -2.3 | 1.0 | -10.7
CC(C)c1nc2ccc(C(=O)NCCCN3CCN(c4cccc(Cl)c4)CC3)cc2o1 | -5.0 | 7.0 | 4.0 | -0.2 | -45.1*
Fc1ccc(C2CC(c3ccco3)=NN2c2ccccc2)cc1 (stereo not given) | 5.3 | 3.6 | 9.7 | -0.1 | 7.0
CC/C(=N/N=C(\CC)c1ccccc1)c1ccccc1 | -2.4 | -0.4 | 8.0 | -0.3 | -46.3*
Cc1cc(C(=O)Nc2cnc3ccccc3c2)ccc1[N+](=O)[O-] | 0.1 | 0.6 | 3.8 | -0.3 | -60.1*
CCc1ccc(S(=O)(=O)NCc2ccc(N3CCN(C)CC3)cc2)cc1 | -1.8 | 4.7 | 0.9 | -0.2 | 1.3
CCOC(=O)c1[nH]c(C)c(CCC(=O)N2CCN(c3cc(C)ccc3C)CC2)c1C | -1.4 | 0.3 | -4.1 | -0.7 | -2.9
Cc1noc(C)c1CSCC(=O)N1CCN(c2ccc(F)cc2)CC1 | -3.3 | 13.1 | 2.9 | 0.4 | -31.5*
CN1N=C2c3ccccc3CCC2C1c1ccc(C(F)(F)F)cc1 (stereo not given) | 0.9 | 3.6 | 0.4 | -0.1 | -82.4*
COc1ccc(-n2ncc(C(=O)N3CCN(c4ccccn4)CC3)c2C2CCN(C(=O)OC(C)(C)C)CC2)cc1 | -0.1 | 0.2 | 5.9 | -0.4 | 4.8
CCc1ccc(NC(=O)CSc2nc3c(sc4ccccc43)c(=O)n2CCCOC)cc1 | 0.8 | 0.9 | 5.9 | -0.1 | 1.6
CN1C(=S)N(c2cccnc2)C(=O)/C1=C\c1ccc(N(C)C)cc1 | -3.4 | 91.4* | -2.9 | 29.1 | -13.0
NC(=O)c1nsc(C(=O)N(c2ccc(Cl)cc2)C(C(=O)NCC2CCCO2)c2cccs2)c1N (stereo not given) | -4.8 | 1.5 | -4.8 | 1.1 | -33.5*
COc1ccc(CNC(=O)c2cc(-c3cccs3)nc3ccccc23)c(OC)c1 | -0.8 | 3.9 | 6.0 | -1.8 | -46.3*
CN(C)CCNc1nc2sc3c(c2c(=O)n1-c1ccc(F)cc1)CCCCC3 | 4.2 | 15.1 | 11.1 | 1.9 | 0.5
Cc1cccc(Cn2c(C)nc3ccc([N+](=O)[O-])cc3c2=O)c1 | -2.8 | 10.5 | -13.6 | 0.6 | -33.4*
CN(CCC#N)c1ccc(/C=C(\C#N)c2ccccn2)cc1 | -4.9 | 4.5 | 1.2 | -0.4 | -19.3
O=C(CN1CCOCC1)Nc1cc(C(F)(F)F)ccc1Cl | -3.0 | 2.9 | -2.4 | -1.6 | 1.5
SMILES | D1 potentiator | D1 ag | TRHR PAM | TRHR ag | D1 antag
CCN(CC)CCNc1ccnc2cc(Cl)ccc12 | -0.9 | 2.5 | -3.3 | 1.1 | 1.9
COc1ccc(NC(=O)CN(C)C(=O)c2cc(-c3cccs3)nn2-c2ccccc2)cc1 | -8.9 | 1.1 | -6.3 | 0.0 | 12.0
CN(C)CCNc1nc2sc3c(c2c(=O)n1Cc1ccccc1)CCCCC3 | -5.1 | 65.2* | 11.1 | 4.6 | -23.4
S=c1sc2ccccc2n1CCc1ccncc1 | -7.7 | 6.0 | -2.9 | -0.5 | -39.2*
COc1ccc(N2CC(NC(=O)COc3ccc(F)cc3)CC2=O)cc1OC (stereo not given) | 3.0 | 86.0* | -0.7 | 0.0 | .
CCc1ccc(/C(C)=N/NC(=O)CNC(=O)/C=C/c2ccccc2OC)cc1 | 0.0 | 1.1 | 19.7 | -1.6 | 7.7
COc1ccc2[nH]c(=O)c(CN(Cc3cccs3)C(=S)Nc3cccc(C)c3)cc2c1 | -6.2 | 3.8 | -9.0 | -0.7 | -31.6*
O=C(CN1CCN(C2CCCCC2)CC1)c1ccc2cc[nH]c2c1 | 4.2 | 1.5 | -1.7 | 0.2 | -36.0*
Cc1ccc(NS(=O)(=O)c2ccc(-c3cc(C)no3)cc2)c(C)c1 | -1.6 | 8.5 | 1.4 | 0.5 | -15.0
O=C(CCCCCl)Nc1c2c(nc3ccccc13)CCC2 | 0.3 | 0.7 | -3.9 | 0.5 | 20.4
COc1ccc(Cl)cc1NC(=O)CCN1C(=O)C2CC=CCC2C1=O (stereo not given) | -0.8 | 2.8 | 0.0 | -0.6 | 1.9
O=C(CCc1ccccc1)Nc1cc2c(cc1Cl)OCCO2 | -7.3 | 0.4 | 4.5 | -0.2 | -30.0*
CCOC(=O)N1CCC2(CC1)C(C#N)=C(N)Oc1n[nH]c(CSc3ccc(C)cc3)c12 | -1.6 | 2.3 | -1.2 | 1.1 | -39.3*
CCNc1nc(CN2CCCCC2)nc2scc(-c3ccccc3)c12 | -7.8 | 2.7 | 3.7 | -0.1 | -37.6*
COC(=O)C1=NN(C(=O)c2ccccc2)C(O)(c2ccc([N+](=O)[O-])cc2)C1 (stereo not given) | -7.5 | 86.3* | -13.5 | 24.3 | -2.3
O=C(CCN1CCN(c2ccccc2)CC1)NNC(=O)Cc1ccc(Br)cc1 | -8.7 | 1.3 | 1.8 | 0.1 | -38.9*
COc1ccc(N2CC(NC(=O)c3ccc4c(c3)OCO4)CC2=O)cc1 (stereo not given) | 0.1 | -2.7 | 6.8 | -0.3 | .
Nc1nc2ccccc2cc1-c1cccs1 | -25.5 | 13.7 | 0.4 | -1.2 | -60.3*
CN(C)S(=O)(=O)c1cccc(CSCc2cccc(S(=O)(=O)N(C)C)c2)c1 | -8.2 | 23.0 | 0.9 | 1.6 | -36.1*
CCOC(=O)c1ccc(NC(=O)CN2C(=O)c3cccnc3Sc3ccccc32)cc1 | -3.2 | 0.5 | 3.1 | 0.1 | -3.1
CCCOc1ccc(C(=O)CCC(=O)OCC(=O)Nc2ccc(OCC)cc2)cc1 | -6.1 | 6.8 | 4.5 | 0.0 | -1.5
O=C(CNC(=O)c1ccc2n[nH]nc2c1)OC(C(=O)Nc1cc(C(F)(F)F)ccc1Cl)c1ccccc1 (stereo not given) | 13.3 | 2.7 | 8.9 | -2.2 | 3.2
Cc1oc2ncn(C)c(=O)c2c1C(=O)NCCCN(Cc1ccccc1)C(C)C | -1.4 | 1.9 | -3.6 | 2.3 | -0.2
CCN(CC)C(=O)c1ccc(CS(=O)(=O)Cc2ccccc2)cc1 | -0.3 | 6.5 | -6.4 | 1.3 | -30.7*
COc1ccc2c(c1OC)C(=O)N1c3ccccc3SC21 (stereo not given) | 1.6 | 0.8 | 39.5* | 0.1 | -4.1
CN(C(=O)CCc1nc(-c2ccccc2F)no1)c1ccc(Cl)cc1 | 0.8 | 3.3 | 1.0 | -0.9 | -6.2
